About 3,700 (7%) of roughly 53,000 sequences were called active.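 Rule for the calls: active = gene knockdowns whose robust z-score for IL-1 alpha signal is at least 2 or at most -2, so actives lie on both sides; inactive = the rest.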 The full list was thinned out, with actives kept by preference.
Assay: Components of the Cytosolic LPS Sensing Pathway: Gene Identification via Genome-wide siRNA Screen;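 note: robust z of the log signal after scaling to non-targeting control siRNA wells of the plate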
Conditions: RAW264.7 macrophages, IL-1a HTRF, actives lie on both sides, screened at 100 nM (by protocol), cells primed 5 h with Pam3CSK4 first
Outline: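 Cells (RAW264.7, 1×10^4 per well) were transfected with siRNA at 100 nM and cultured 48h at 37 degrees C. Pam3CSK4 was added for 5 hours; LipidA transfection followed for 24 hour. IL-1a was then measured by HTRF.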

| Sequence | z-score |
| --- | --- |
| CCUCUUAAAACAAUACCAATT against Olr1 | 1.37 (inactive) |
| GGCCCUAAUUUCAGUAAUATT against Pigv | 0.568 (inactive) |
| GGUGUUUGCCUCAGAAAUCTT against Cdk17 | -0.676 (inactive) |
| GCUACUGUGUCGGUCACAUTT against Olfr514 | 0.753 (inactive) |
| GGAAACCAUCAUGAAGAAATT against Siae | -0.127 (inactive) |
| GGACCAUCACUUCCAGCUATT against Rab1b | -0.726 (inactive) |
| GGAACAUUUGAAGUGCAAATT against Ilf2 | -0.45 (inactive) |
| GGGUUAUGAAGAAGCUCCUTT against Olfr1262 | -1.52 (inactive) |
| GGAGGAGUUCCAGAUCCACTT against Pald1 | -0.356 (inactive) |
| GGCGAAUUGAAGGAGACCATT against Tmod3 | 2.54 (active) |
| CCACUGUCCCUAAGGUACUTT against Olfr161 | -0.292 (inactive) |
| CCUUCUAGAUGUCUUAAGATT against Zfp41 | -0.244 (inactive) |
| GCUUAGUCGGGAGAACUUUTT against Skp2 | 0.81 (inactive) |
| GGAGAACAAAGAUUUCGUGTT against Lhfpl4 | -0.897 (inactive) |
| CCGUCAAAACAUUACCAUUTT against Hmcn2 | -0.363 (inactive) |
| GGCCACUUCGUGUUCUUUUTT against Hoxa10 | 2.08 (active) |
| GGCAUAUGCCAGUAUCGGUTT against Defb8 | -0.595 (inactive) |
| CGUGUGUUUUACCCUAAAATT against Zfp947 | 0.404 (inactive) |
| GGCCUUGAAAUCGUUUUUUTT against Tceal8 | 0.534 (inactive) |
| UGGCUGAUAUGAAGGUCUGTT against Krtap31-2 | 0.154 (inactive) |
| GGAUCCAAGGCAAAGAUGUTT against Fto | 1.73 (inactive) |
| GGAUGUCACAUGACAGUUUTT against Tmprss4 | 0.563 (inactive) |

| Sequence | z-score |
| --- | --- |
| GGUAGAAAAGCUUCUGAAATT against Ap1g1 | 0.349 (inactive) |
| GGGAAAAGUGGUAAAUUAUTT against Shprh | 0.194 (inactive) |
| CCACAUCCUGACUACUACATT against Sumo2 | -1.14 (inactive) |
| GCUUUUGACGAGCAAGCAGTT against Eme1 | 1.47 (inactive) |
| GGAGGAUUGUCCACAUGGATT against Ccl27a | 4.32 (active) |
| GGAGGAGAACAGCAAUCUUTT against Speer4d | -2.38 (active) |
| GGCCAACUGGAGAUAGAUATT against Tamm41 | 1.19 (inactive) |
| GGAUACAGUUUCUGAAAUCTT against Mlxipl | 2.6 (active) |
| GCCUUCUGAUAACCUACUATT against Mefv | -1.87 (inactive) |
| GGGCCAAGAUACCAAGAGUTT against Spout1 | -2.71 (active) |
| GGAGUGAUAGUCAUCAAUGTT against Olfr357 | -0.464 (inactive) |
| GGGUUCUUUUAGGUUGUCATT against Ccdc85a | -0.123 (inactive) |
| CCUUUUAGUGAAAAUAGCATT against A430010J10Rik | -0.924 (inactive) |
| GCUUCCUACCAUGAUGGUCTT against Otol1 | 2.13 (active) |
| GGUGAUAUAGCUAUUUUCUTT against Fbxw11 | 0.711 (inactive) |
| CGCAUACAUCAGGUCACUATT against Katnb1 | -0.74 (inactive) |
| GGACCGGUGUCUAAUCAGCTT against Capn10 | 1.75 (inactive) |
| GGUUCAGAAGUCUAUGUCUTT against Ufsp1 | 0.866 (inactive) |
| GCAUACAAAUGCACAUUGATT against Lsg1 | 2.69 (active) |
| CCCUCAGAUUCAAAAAGUGTT against Krt1 | 0.233 (inactive) |
| GGAGAUUGAUGAGCAUGCCTT against Rab40b | -2.15 (active) |
| GGUAACAAGAGGUCUAGCATT against P2ry1 | 3.66 (active) |

| Sequence | z-score |
| --- | --- |
| GGAAAUUUCAGAGCUCAAGTT against Trpc2 | -2.81 (active) |
| GGCACUGUUGUGGCUGAAATT against Coro1a | 1.47 (inactive) |
| CCACCUUGGUCUAAUUUCUTT against Slitrk4 | -2.06 (active) |
| GGACAUGUCCGAAUACUACTT against Pdss1 | 2.34 (active) |
| GCAGGGAUCUGCUAAGCUATT against Hey1 | -0.953 (inactive) |
| CGAACAGAGUCUAAUCUCATT against Ptpn1 | 1.69 (inactive) |
| GGUUUUAAAGCACUUUGUATT against Jazf1 | 0.288 (inactive) |
| GGACGUAACAAAAUGUUCUTT against P2ry12 | 0.578 (inactive) |
| GCUUGUCAAGUUUGUGAGCTT against Sec14l4 | -0.0652 (inactive) |
| GGCCAUCAAGGUCUUUUCUTT against Washc1 | -1.34 (inactive) |
| GGGUUUGUUAAGUCCUGUGTT against Gsdmc | -2.09 (active) |
| GCCUGCUAUUUAAUUCAUATT against Fam168a | -0.671 (inactive) |
| GACGAUCAAGAUAUGAUGGTT against Olfr196 | 0.259 (inactive) |
| GGAGCUCAAACAGGAGAACTT against Lhfpl4 | 0.383 (inactive) |
| GGAACAACAUUGUUCUAAATT against Fstl5 | 0.759 (inactive) |
| GGAACAAGUGGCUGAAGAUTT against Cyp11b2 | 0.566 (inactive) |
| GGAACAGUAUAUAAGUUCATT against Hcfc2 | -0.593 (inactive) |
| GGGAUGUGUCCUGACUUUUTT against Zfp941 | -0.402 (inactive) |
| GGUGAUUUUCGAUAUACACTT against Dclre1b | 0.257 (inactive) |
| GGUGGUAGAACUGUUAAAATT against Klc2 | 0.311 (inactive) |
| CCGUUUACUUCGUCCAAGUTT against Crlf1 | -0.134 (inactive) |
| GGUCCACUUGCCAUCUAUUTT against Zfp54 | -1.09 (inactive) |

| Sequence | z-score |
| --- | --- |
| GCAAAUUCACCGGAAAAUGTT against Sorbs3 | 1.04 (inactive) |
| CGUGACAUGCACGACUUCUTT against Tac2 | 1.49 (inactive) |
| CCGUCAUCCGAGCAAUCAGTT against Kcnq5 | -0.248 (inactive) |
| CCAUGUCAACGACCAUCAUTT against Glis2 | 0.189 (inactive) |
| GGUCCCAGUCUAUGAAAACTT against Pym1 | 1.81 (inactive) |
| GGCUUUGUAGAAAAUUCAUTT against Polr2a | -2.15 (active) |
| GGCCUGUGGUUAUGCUGUGTT against Cyp2b10 | -0.716 (inactive) |
| GGAAUCAGAUACAAAGGAGTT against Sil1 | 0.265 (inactive) |
| GGGCAUCUCAGAUUUAGCUTT against Cct3 | -0.0572 (inactive) |
| GGACAAGAAGCAUCUUUCATT against Smpdl3a | -1.16 (inactive) |
| GGUAUUUUUGCAUUUGUCCTT against Pip4p2 | 1.32 (inactive) |
| CCACAGAGUUCCUAUACAATT against Pfkl | -2.52 (active) |
| GGUAGAAUUGUGAUCUCAGTT against Bco2 | -0.411 (inactive) |
| GGAGCCUCAGGUCCAAAUGTT against Fancd2os | 1.89 (inactive) |
| GGUGUACAACUCCUAUAGGTT against P2ry13 | 0.24 (inactive) |
| GGCACUUUCGGGAAUUCACTT against Nup160 | -2.5 (active) |
| GCUUCUAUUUUGGAUGAUGTT against Skint10 | -1.2 (inactive) |
| GGAGUUGGAUAUUCUAAAATT against B3gntl1 | -0.64 (inactive) |
| CCACUAUGAAUCGUGGUUCTT against Sp6 | 0.731 (inactive) |
| GCCAGUGAGUUUAUCAGCCTT against B4galnt3 | 0.706 (inactive) |
| CGGCUCACUAGCAGUGUCUTT against Ppm1b | -0.209 (inactive) |
| GGGCAAUGGAAGAAUUCCUTT against BC030500 | -1.69 (inactive) |

| Sequence | z-score |
| --- | --- |
| GGAAGCUCUUCAACUCUACTT against Vps4b | 2.06 (active) |
| GGGAUUUGCCAAAGAAUAGTT against AI597479 | 0.875 (inactive) |
| GGAGAAGAGAAAGAUUCUUTT against Dhx9 | 0.724 (inactive) |
| GGAAAUGUCAUGACCUUGATT against Tnfaip6 | -1.89 (inactive) |
| GGUGAUCCAGCUUUCUUGGTT against Tiaf2 | -0.351 (inactive) |
| GGUUAUAGCUUCAAUAGCUTT against Bphl | -0.61 (inactive) |
| GGAAACUUAAGCAAAUUCUTT against Gprc6a | 3.11 (active) |
| GGUGCAAUCAAAUGGAAUUTT against Nrf1 | 3.75 (active) |
| GGAAAAUGCUGUCCAGUGGTT against Rdh11 | -0.858 (inactive) |
| GGUGUUUAAUUGCUCACUATT against Gramd4 | 1.13 (inactive) |
| GGCCUGAAAAGACUGAUAATT against Vmn2r26 | 1.18 (inactive) |
| GGCUACAUUGUCUCAUUGUTT against Opn1mw | -0.59 (inactive) |
| GCCAAACGUGGGUUUGAUATT against Ccna1 | 4.74 (active) |
| GCGUAUGUACCGAUGGCAGTT against Mocs2 | 0.871 (inactive) |
| GGUGAUGAAAUUUAUUGAGTT against Gpn1 | -0.127 (inactive) |
| GGGUCAGAGUUUUUCCAUCTT against Otog | 2.72 (active) |
| GGCCGAGUACAAACGUGGATT against Atg9a | 2.77 (active) |
| UCCUUGCUGUCCUAACCAUTT against Gpr119 | 1.64 (inactive) |
| GGAAAAGACAUCAGAUGAATT against Mrpl1 | 0.233 (inactive) |
